From PubChem BioAssay
This is a sample that favours compounds with a hit; in the whole collection about 7.5% have one here.
Rab9 prom act = activators of Rab9 promoter; Potency, µM (titrated, usually from 9.22 µM), hits mostly activators; hit rate 2.8% among 320,000; Huh7 Rab9 promoter-luciferase reporter, luminescence, 24 h; note: nearly all actives have a fitted effect of over 60% in size
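Quantitative HTS format; Huh7 Rab9-luciferase reporter cells (1500/well) receive compound 2 h post-plating, incubate 24 h at 37 °C, then get luciferase reagent for 10 min before luminescence reading.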
NPC1 promoter act = activates the NPC1 promoter; hit rate 2.4% among 320,000; AID 485313; Huh7 NPC1 promoter luciferase reporter, 24 h; Potency, µM (top dose mostly 9.22 µM), usual class: activators; note: nearly all actives have a fitted effect of over 60% in size
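Quantitative HTS used a cell-based reporter: Huh7 cells stably bearing the NPC1 promoter upstream of luciferase were treated with compounds for 24 h, and promoter activation was read as luminescence.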
KinaseGlo FLuc = Kinase-Glo luciferase inhibition (counter-screen); Kinase-Glo luciferase, ATP luminescence, 8 min; Potency, µM (series often up to 38.3 µM), hits mostly inhibitors; hit rate 0.28% among 200,000; AID 1379; note: nearly all actives have a fitted effect of over 60% in size
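Inhibition of Kinase-Glo luciferase light generation was assessed at 10 uM ATP in pH 7.2 imidazole buffer, with luminescence measured after eight minutes at ambient temperature.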
ELG1 genotoxic = induces genotoxicity in HEK293T cells with luciferase-tagged ELG1; Potency, µM (highest dose often 46 µM), hits mostly activators; hit rate 1.3% among 330,000; HEK293T ELG1-luciferase reporter, luminescence, 16 h; note: nearly all actives have a fitted effect of over 60% in size
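ELG1-luciferase HEK293T cells, 2,000/well; compound pinned in; 16 hr, 37 °C, 5% CO2; ONE-Glo, 30 min RT; luminescence on CCD imager.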
SMN2 splice enh = increases expression of the SMN2 splice variant; hit rate 2.8% among 210,000; HEK293 SMN2-luciferase splicing reporter, luminescence, 30-36 h; Potency, µM (doses to about 46.1 µM), usual class: activators; note: nearly all actives have a fitted effect of over 55% in size
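HEK293 cells carry an SMN2 […]–luciferase reporter in which exon 7 inclusion puts luciferase in frame. Cells were plated 10-12 h before compound addition, then incubated 30-36 h at 37C. ONE-Glo luminescence was read; sodium butyrate at 4.5 mM final served as control.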
FLuc counter = inhibits or activates purified firefly luciferase, miR-21 counter-screen. AID 588342. Potency, µM (top dose mostly 57.5 µM), actives largely listed as inhibitors. purified FLuc, Km substrates, luminescence inhibition. hit rate 6.9% among 360,000. P08659; note: nearly all actives have a fitted effect of over 55% in size
Target sequence (P08659 whole entry, looked up): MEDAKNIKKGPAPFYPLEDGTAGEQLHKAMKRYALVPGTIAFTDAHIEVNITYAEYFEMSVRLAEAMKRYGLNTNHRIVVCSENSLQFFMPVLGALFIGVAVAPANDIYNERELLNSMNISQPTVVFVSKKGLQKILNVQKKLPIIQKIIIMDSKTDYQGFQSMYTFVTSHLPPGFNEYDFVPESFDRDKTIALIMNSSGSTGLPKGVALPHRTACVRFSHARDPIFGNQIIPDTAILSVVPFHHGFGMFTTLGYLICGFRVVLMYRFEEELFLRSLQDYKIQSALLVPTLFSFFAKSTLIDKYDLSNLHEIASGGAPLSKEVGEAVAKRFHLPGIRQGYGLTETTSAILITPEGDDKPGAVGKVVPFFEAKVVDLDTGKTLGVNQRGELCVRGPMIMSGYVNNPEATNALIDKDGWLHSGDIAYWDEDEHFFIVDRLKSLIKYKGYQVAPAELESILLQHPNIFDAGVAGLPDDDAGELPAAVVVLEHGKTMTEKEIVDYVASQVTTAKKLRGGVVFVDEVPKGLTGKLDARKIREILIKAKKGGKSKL
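Biochemical qHTS of compounds, final roughly 60 µM downward over six points, against 10 nM purified firefly luciferase using Km concentrations of substrates (10 uM D-luciferin, 10 uM ATP) in Tris acetate pH 7.5 buffer; luminescence output.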
Of the large screens only hits and unclear results are named; the others gave an inactive call. Calls come from the whole dose curve; as a rule, active = well fitted curve in the direction sought with a large enough effect; inconclusive = small, poorly fitted or top-dose-only effect, or another doubt; inactive = no such curve, though single readings can be large; an effect the other way counts as inactive or inconclusive.

COc1cc(C=O)ccc1OCC(=O)N1CCOCC1	none
CN1CCN(c2ccc(NC(=O)c3ccc4c(c3)OCO4)cc2)CC1	Rab9 prom act 1.8µM, NPC1 promoter act 2.5µM, ELG1 genotoxic inconclusive, SMN2 splice enh inconclusive, FLuc counter 11µM
COC(=O)CCC(=O)Nc1cccc([N+](=O)[O-])c1	none
C=C(C)CN=C1NN=C(c2cc(C)n(-c3ccc(C)cc3)c2C)CS1	Rab9 prom act inconclusive, NPC1 promoter act inconclusive, SMN2 splice enh inconclusive, FLuc counter 8.5µM
Cc1cc(C)n(C(=O)CNC(=O)c2ccc(C(C)(C)C)cc2)n1	FLuc counter 7.6µM (no result: KinaseGlo FLuc, SMN2 splice enh)
CCn1c(C(=O)NC2CCC(C)CC2)cc2sccc21 (stereo not given)	Rab9 prom act inconclusive, NPC1 promoter act 3.5µM, ELG1 genotoxic inconclusive, FLuc counter 15µM (no result: KinaseGlo FLuc, SMN2 splice enh)
O=C(NCc1nc(-c2ccccc2)no1)c1cccs1	none
Cc1ccc(Nc2ccc(C(=O)NC3CCCCC3)cn2)cc1	FLuc counter inconclusive (no result: KinaseGlo FLuc, SMN2 splice enh)
COC(=O)c1ccc(CSc2ncnc3c2nnn3-c2ccc(F)cc2)o1	FLuc counter 8.5µM
Cc1oc2cc3oc(=O)c(CCC(=O)NCCC(=O)O)c(C)c3cc2c1C	FLuc counter 12µM (no result: KinaseGlo FLuc, SMN2 splice enh)
COc1cc(-c2nc(-c3ccc(NC(=O)c4ccc5c(c4)OCO5)cc3)no2)cc(OC)c1OC	ELG1 genotoxic 13µM, FLuc counter inconclusive
Brc1ccc(-c2csc(N3CCc4ccccc4C3)n2)cc1	FLuc counter inconclusive
COc1cc(-c2noc(-c3ccc(NCC4CCCO4)c([N+](=O)[O-])c3)n2)cc(OC)c1OC (stereo not given)	FLuc counter 21.3µM (no result: Rab9 prom act, NPC1 promoter act, KinaseGlo FLuc, ELG1 genotoxic, SMN2 splice enh)
CC(=O)c1ccc(NC(=O)c2ccc3nc(-c4ccco4)c(-c4ccco4)nc3c2)cc1	FLuc counter 12µM
COc1ccccc1NC(=O)c1cc(-c2ccc(OC)c(OC)c2)nc2ccccc12	FLuc counter 9.5µM (no result: KinaseGlo FLuc, SMN2 splice enh)
O=C(NCCc1ccccc1)c1sc2ncccc2c1-n1cccc1	none (no result: Rab9 prom act, NPC1 promoter act, KinaseGlo FLuc, ELG1 genotoxic, SMN2 splice enh)
O=C(COC(=O)CCN1C(=O)C2CC=CCC2C1=O)Nc1ccc([N+](=O)[O-])cc1 (stereo not given)	none (no result: Rab9 prom act, NPC1 promoter act, KinaseGlo FLuc, SMN2 splice enh, FLuc counter)
COc1ccc(Cn2ccnc2SCC(=O)Nc2ccc3c(c2)OCCO3)cc1	none (no result: Rab9 prom act, NPC1 promoter act, KinaseGlo FLuc, ELG1 genotoxic, SMN2 splice enh)
Nc1ccc(O)cc1C(=O)OCC(=O)c1ccc(C2CCCCC2)cc1	ELG1 genotoxic inconclusive, FLuc counter 2.7µM
O=C(COC(=O)c1ccc(Cl)c(S(=O)(=O)N2CCCCC2)c1)NCC1CCCO1 (stereo not given)	none (no result: KinaseGlo FLuc, SMN2 splice enh)
Nc1nc(Nc2ccc(Cl)cc2)nc(NCCO)c1[N+](=O)[O-]	NPC1 promoter act inconclusive (no result: KinaseGlo FLuc, SMN2 splice enh)
Cc1nnc(SCC(=O)c2ccc(Cl)cc2)n(N)c1=O	Rab9 prom act 1µM, NPC1 promoter act 0.79µM, SMN2 splice enh 5µM
Cc1nn(CC(=O)c2ccccc2Cl)c(C)c1[N+](=O)[O-]	Rab9 prom act 4µM, NPC1 promoter act inconclusive, ELG1 genotoxic 15µM, SMN2 splice enh inconclusive, FLuc counter 11µM
CCOc1nc(-c2ccccc2)ccc1-c1noc(-c2cccs2)n1	FLuc counter inconclusive
O=C(COC(=O)c1cccnc1Cl)c1ccc(F)cc1	FLuc counter 3µM
Cc1ccc(NC(=O)c2ccc(=O)n(Cc3ccccc3C)c2)c(C)c1	none (no result: Rab9 prom act, NPC1 promoter act, KinaseGlo FLuc, ELG1 genotoxic, SMN2 splice enh)
O=C(c1ccco1)N1CCN(C(=O)c2ccc(-c3ccc(Cl)cc3)o2)CC1	FLuc counter 17µM (no result: KinaseGlo FLuc, SMN2 splice enh)
Cc1ccc(NC(=O)Nc2cccc(F)c2)nc1	Rab9 prom act inconclusive, NPC1 promoter act inconclusive, ELG1 genotoxic inconclusive, FLuc counter 6.75µM (no result: KinaseGlo FLuc, SMN2 splice enh)
O=C(CSc1nnc(SCc2ccc(Cl)cc2)s1)N1CCN(C(=O)c2ccco2)CC1	FLuc counter 9.5µM
O=c1[nH]cnc2c1sc1nc(-c3ccccc3)c3c(c12)CCCC3	none
c1csc(-c2nc(N3CCCCC3)no2)c1	Rab9 prom act 1.58µM, NPC1 promoter act 2.24µM, ELG1 genotoxic 14.6µM, FLuc counter 6.75µM (no result: KinaseGlo FLuc, SMN2 splice enh)
NS(=O)(=O)c1ccc(CCNC(=S)NC(=O)c2ccccc2Br)cc1	none (no result: Rab9 prom act, NPC1 promoter act, KinaseGlo FLuc, SMN2 splice enh, FLuc counter)
O=S(=O)(N/N=C\c1ccc2c(c1)OCO2)c1ccccc1	FLuc counter 21µM (no result: KinaseGlo FLuc, SMN2 splice enh)
